Most compounds without a hit are left out; they make up all but 3.2% or so of the library.
CaV13 ICDI inh: Primary screen for inhibitors of IQ motif and Ca2+-dependent inactivation inhibitor domain binding in CACNA1D, Förster resonance energy transfer in living cells, … | HEK cells, CFP/YFP FRET ICDI-IQ, plate reader, 10 min; percent FRET-ratio fall versus neutral wells | inhibition, % at 12.3 µM | AID 743397 | hit rate 0.098% among 340,000;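 active = mean replicate inhibition of at least 30% and at least 1% of replicates passing that level; inconclusive = only one of the two criteria is met; inactive = neither criterion is met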;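 also: 0% = median of the neutral control wells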
PGC1a acetyl inh: lowers PGC1a acetylation signal in U2OS cells. AID 651687. inhibition, % at 15.6 µM. hit rate 0.17% among 350,000. AlphaScreen anti-acetyl-lysine; with virally co-expressed GCN5 acetyltransferase;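 active = every replicate shows inhibition of at least 40%; inconclusive = mean inhibition at least 40% but some replicate below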;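 also: 0% = neutral control wells and 100% = positive control wells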
INS-1E GSIS act: primary screen for activators of insulin secretion dependent on glucose, INS-1E cells, GLuc reporter luminescence. INS-1E GLuc reporter insulin secretion, 2-3 h. activation, % at 16.6 µM. hit rate 0.61% among 370,000;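 active = lowest replicate activation of at least 40%, so every replicate reaches that level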;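 also: 0% = median of neutral control wells and 100% = median of IBMX positive control wells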
DENV2 CPE rescue: protects cells from dengue virus 2 cytopathic effect. AID 651640. hit rate 1.7% among 350,000. CPE inhibition, % at 9.99 µM. DENV2-infected cells, cytopathic effect rescue, plate reader; in the data active = CPE inhibition above about 20%, passing the limit was not always enough; inconclusive = no clear call, values can overlap the other calls; tested in BHK-21 cells;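 also: 0% = median of neutral control wells and 100% = median of positive control wells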
ERAP1 inh: blocks human ERAP1 aminopeptidase activity. Q9NZ08. recombinant ERAP1, Leu-AMC fluorescence, 60 min. inhibition, % at 10.7 µM. hit rate 0.15% among 340,000. AID 652197;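 active = mean replicate inhibition of at least 30%, or all replicates individually reaching that 30% level; inactive = mean below 30% and not every replicate reaching it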;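 also: 0% = neutral control wells and 100% = L-leucinethiol positive control wells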
Target sequence (Q9NZ08 whole entry, looked up): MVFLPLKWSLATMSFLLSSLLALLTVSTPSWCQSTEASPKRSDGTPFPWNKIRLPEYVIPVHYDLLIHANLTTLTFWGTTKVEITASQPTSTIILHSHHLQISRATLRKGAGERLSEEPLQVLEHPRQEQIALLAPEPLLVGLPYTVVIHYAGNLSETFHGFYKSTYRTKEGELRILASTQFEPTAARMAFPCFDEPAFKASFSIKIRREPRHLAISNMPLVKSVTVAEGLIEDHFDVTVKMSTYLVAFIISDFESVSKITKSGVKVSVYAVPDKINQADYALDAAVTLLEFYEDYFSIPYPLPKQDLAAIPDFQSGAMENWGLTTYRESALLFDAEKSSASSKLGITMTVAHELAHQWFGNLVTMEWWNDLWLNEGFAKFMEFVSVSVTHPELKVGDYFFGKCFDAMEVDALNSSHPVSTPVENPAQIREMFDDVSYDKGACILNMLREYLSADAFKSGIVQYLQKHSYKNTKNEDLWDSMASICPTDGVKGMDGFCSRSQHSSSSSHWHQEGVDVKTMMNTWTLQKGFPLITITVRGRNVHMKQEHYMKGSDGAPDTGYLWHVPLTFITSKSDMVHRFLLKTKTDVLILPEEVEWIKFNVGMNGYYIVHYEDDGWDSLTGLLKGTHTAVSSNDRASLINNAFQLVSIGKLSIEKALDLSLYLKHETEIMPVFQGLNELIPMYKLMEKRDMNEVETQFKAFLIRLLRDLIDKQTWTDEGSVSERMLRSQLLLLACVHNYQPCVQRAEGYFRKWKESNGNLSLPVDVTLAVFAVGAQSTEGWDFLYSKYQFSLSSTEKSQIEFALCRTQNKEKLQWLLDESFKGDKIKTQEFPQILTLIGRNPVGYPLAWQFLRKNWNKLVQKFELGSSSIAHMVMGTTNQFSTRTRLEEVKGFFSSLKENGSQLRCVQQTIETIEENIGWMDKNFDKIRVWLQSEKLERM
rRNA inh HTS: selective bacterial rRNA inhibition in E. coli; E. coli WT GFP vs humanized-ribosome RFP mutants, fluorescence, 24 h; active compounds read low; DMSO median 0, no signal -100; GFP signal change (wild-type ribosome), % (concentration not given with the values); hit rate 1.6% among 350,000;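 active = significant combined selectivity score with lowered wild-type GFP, culture density cut under 30%, mutant RFP and density less affected; inactive = any of these conditions unmet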
Starred values were filed as active, the others as inactive; u = inconclusive; x = no result given; + = active, no number.

SMILES | CaV13 ICDI inh | PGC1a acetyl inh | INS-1E GSIS act | DENV2 CPE rescue | ERAP1 inh | rRNA inh HTS
CN1CCN(Cc2ccc3ccccc3c2)CC1 | -0.3 | 15.9 | 28.7 | -3.9 | 1.7 | -23.6
NP(=O)(OCCCc1ccccc1)Oc1ccc(Cl)cc1 (stereo not given) | -3.8 | -12.9 | -9.6 | 20.2* | -0.9 | -2.8
C[C@H]1C[C@@H](C)C(=O)[C@@H]([C@H](O)CC2CC(=O)NC(=O)C2)C1 | x | 68.3* | 6.8 | 123.6* | 4.7 | x
COP(=O)(C#Cc1ccccc1)C(O)c1ccc(Br)cc1 (stereo not given) | -5.2 | x | -16.0 | 1.2 | 4.9 | -30.3*
CS(=O)(=O)N1C[C@@H]2N[C@H](C1)C2c1ccccc1 (stereo not given in full) | x | x | 14.8 | x | x | 0.3
Clc1ccccc1CN1CCN(c2ccccc2Cl)CC1 | -7.7 | x | -17.6 | x | -2.7 | -42.2*
NP(=O)(OCCCc1ccccc1)Oc1ccccc1Cl (stereo not given) | -4.6 | 2.5 | x | x | 6.2 | -11.4
Cc1nc2ccccc2c(=O)n1-c1nccs1 | -10.4 | x | 0.3 | 43.3* | -1.9 | 4.0
COC(=O)[C@H]1[C@H](CO)[C@H]2Cn3c(ccc(C4=CCCCC4)c3=O)[C@@H]1N2Cc1ccccc1OC | x | x | 4.6 | -6.2 | 1.8 | -5.6
O=C(Cc1cccnc1)N1CCCCN2[C@H](CO)[C@H](c3ccc(/C=C/c4ccccc4)cc3)[C@@H]2C1 | x | 0.7 | 1.6 | -1.1 | -2.2 | -46.4
COc1ccc(NC(=S)NC(NC(=O)CF)C(Cl)(Cl)Cl)cc1[N+](=O)[O-] (stereo not given) | 0.5 | x | 36.9 | 0.6 | -5.4 | -21.8*
C=CC1CN2CCC1C[C@@H]2CO (stereo not given in full) | x | 20.1 | x | 20.2* | -2.8 | x
COc1ccc(C(=O)OC2CC[C@@]3(C)C4CCC5[C@]6(O)CC(O)[C@@]7(O)C(CN8CC(C)CCC8[C@@]7(C)O)[C@]6(O)C[C@@]53O[C@]24O)cc1OC (stereo not given in full) | -9.2 | x | 45.9* | 2.3 | -2.4 | 5.3
Cn1c(NN=O)nc2ccccc21 | -9.3 | 4.0 | 31.6 | -2.0 | -0.7 | -23.0*
CN1C(=O)N(C)C(=O)C2(Cc3cc([N+](=O)[O-])ccc3N3CCN(C(=O)c4ccccc4)CC32)C1=O (stereo not given) | -7.6 | -4.6 | -7.6 | 1.5 | 3.4 | -12.4
CCCNC(=O)N1[C@@H]2Cn3c(ccc(-c4cccc(C(=O)N(C)C)c4)c3=O)[C@H]1[C@@H](C(=O)O)[C@@H]2CO | x | 5.7 | 8.4 | -3.1 | 3.8 | 2.4
COC(=O)C1=C(N)Oc2cc(C)oc(=O)c2C12C(=O)Nc1ccccc12 (stereo not given) | -1.1 | 6.3 | -1.4 | -1.8 | 7.8 | -23.2*
CCCCCCOc1ccc(CN2CCN(C)CC2)cc1 | -7.4 | -4.5 | 19.0 | -4.9 | 0.7 | -25.2*
COC(=O)[C@@H]1[C@@H](CO)[C@@H]2Cn3c(ccc(-c4ccncc4)c3=O)[C@H]1N2CCc1ccccc1 | x | x | 12.3 | 107.3* | 0.3 | 1.4
CCCCCCCCCCCCCCCC[N+](C)(C)C | -5.3 | -8.4 | x | u | 42.4* | x
CCOP(=O)(C#Cc1ccccc1)C(O)c1ccc(Br)cc1 (stereo not given) | -3.5 | x | -7.3 | -6.6 | x | -48.2
N=C1c2ccccc2CN1c1ccc(F)c([N+](=O)[O-])c1 | -16.2 | 5.5 | 67.0* | 7.2 | x | -4.7
COCCOC(=O)C1=C(C)OC(N)=C(C(=O)OC)C12C(=O)Nc1ccccc12 (stereo not given) | -8.4 | 3.8 | 1.9 | x | x | x
COc1ccc(C(=O)OC2C[C@H]3CC[C@H](C2)N3C)cc1OC (stereo not given in full) | -5.0 | x | -4.8 | 5.0 | -1.5 | -5.1
Nc1cnn(-c2ccccc2)c(=O)c1Cl | -2.4 | 10.1 | 8.1 | 30.3* | 1.9 | 10.3
SMILES | CaV13 ICDI inh | PGC1a acetyl inh | INS-1E GSIS act | DENV2 CPE rescue | ERAP1 inh | rRNA inh HTS
COc1ccc(C#Cc2ccc([C@H]3[C@@H](CO)N4CCCCN(C(=O)Cc5ccccc5)C[C@@H]34)cc2)cc1 | x | -4.8 | -1.0 | -4.2 | 4.5 | 6.1
O=c1ccc2cc(O[C@@H]3O[C@@H](CO)[C@H](O)[C@@H](O)[C@@H]3O)c(O)cc2o1 | 13.2 | 20.3 | -12.9 | -6.8 | + | 19.1
Clc1ccccc1N1CCN(Cc2ccc3c(c2)OCO3)CC1 | -5.1 | 0.5 | -12.8 | 1.1 | 4.3 | -29.9
OC[C@@H]1Nc2ccc(C#Cc3cccnc3)cc2[C@@H]2NCC[C@H]12 | x | x | 28.2 | x | x | 5.2
CN1[C@@H]2CN(CC(F)(F)F)C[C@H]1C2c1ccc(Br)cc1 (stereo not given in full) | x | x | 9.5 | x | x | -4.1
N#Cc1cccc(-c2ccc([C@H]3[C@@H](CO)N4CCCCN(C(=O)Cc5ccncc5)C[C@@H]34)cc2)c1 | x | 4.3 | 11.1 | -9.7 | -1.3 | -0.7
Cc1ccc(N)c(C)c1 | x | 4.4 | 0.8 | 82.3* | -4.7 | 3.5
CCCN1[C@@H]2c3ccc(-c4cccc(C(=O)N(C)C)c4)c(=O)n3C[C@H]1[C@H](CO)[C@H]2C(=O)OC | x | x | 13.5 | 9.6 | 7.3 | 1.7
O=C(CF)NC(NC(=S)Nc1cccc([N+](=O)[O-])c1)C(Cl)(Cl)Cl (stereo not given) | -1.5 | x | -23.0 | 2.9 | -36.0 | 2.8
COC(=O)[C@@H]1[C@@H](CO)[C@@H]2Cn3c(ccc(-c4ccccc4)c3=O)[C@H]1N2CCc1ccccc1 | x | x | -2.7 | 5.2 | -0.9 | -2.1
Cc1ccccc1-c1ccc([C@@H]2[C@@H](CO)N3CCCCN(C(=O)Cc4ccccn4)C[C@@H]23)cc1 | x | 8.9 | -10.0 | -3.2 | 2.0 | 1.9
N#C[C@H](O[C@@H]1O[C@H](CO[C@@H]2O[C@H](CO)[C@@H](O)[C@H](O)[C@H]2O)[C@@H](O)[C@H](O)[C@H]1O)c1ccccc1 | -10.4 | x | 11.7 | 1.7 | x | 6.3
N#Cc1cccc(-c2ccc([C@@H]3[C@H]4CN(C(=O)Cc5cccnc5)CCCCN4[C@H]3CO)cc2)c1 | x | -6.5 | 14.1 | -0.1 | -1.1 | -5.7
COC(=O)[C@@H]1[C@@H](CO)[C@@H]2Cn3c(ccc(-c4ccc(F)cc4)c3=O)[C@H]1N2Cc1cccnc1 | x | x | 10.4 | 2.9 | 2.1 | -1.9
Cn1ncnc2c(=O)n(C)c(=O)nc1-2 | x | 100.1* | x | x | x | x
COc1ccc(OC(=O)N(C)C[C@@H]2OCc3ccccc3-c3c(n(C)c4ccccc34)C(=O)N([C@@H](C)CO)C[C@@H]2C)cc1 | x | 5.2 | -25.5 | -3.9 | -1.2 | -1.2
CC1=CC(=C2C(=O)NC(=S)NC2=O)C=C(C(F)(F)F)N1Cc1ccccc1 | -3.0 | 87.5* | 7.9 | 2.4 | -2.9 | 8.4
O=C1NC(=O)C2(Cc3cc([N+](=O)[O-])ccc3N3CCN(C(=O)c4ccccc4)CC32)C(=O)N1 (stereo not given) | -4.3 | 11.7 | -9.2 | -2.6 | 5.7 | -29.3*
